Bioassay records: PubChem BioAssay, several laboratories
WT yeast gro inh: growth inhibition of WT yeast, mitochondrial fusion screen. mitochondrial fusion phenotypic screen, WT strain. inhibition, % at 10 µM. 2.1% of 190,000 active. AID 1362; in the data active = inhibition above about 58%; tested in S. cerevisiae
L major viab: Leishmania major promastigote growth inhibition; inhibition, % at 10 µM; AID 1063; 9% of 200,000 active; Leishmania major promastigotes, resazurin fluorescence viability; in the data active = inhibition above about 50%;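 note: promastigotes grown with compound for 44 hours at 28 °C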
RAM inhibit: yeast RAM network inhibition. S. cerevisiae dse1pr::URA3 reporter, 5-FOA growth OD615, 2 d; analog-sensitive cbk1-as2 kinase mutant strain. inhibition, % at 50 µM. 1.8% of 190,000 active. AID 868;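 active = inhibition above a set limit, 3 SD over mean compound inhibition, cut at about 8.4% in these data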;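 note: inhibition rescues growth on 5-FOA so higher OD means more RAM inhibition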
CHOP inh: inhibitors of CHOP induction in ER stress response | AID 2732 | 3.8% of 220,000 active | CHO-K1 CHOP-promoter luciferase, tunicamycin-induced, 15-18 h | inhibition, % at 10 µM;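 active = compounds that reduced the stress-induced luciferase reporter signal by more than about 70% of percent inhibition, limit read from the data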
Of the large screens only hits and unclear results are named; the others gave an inactive call. Most compounds without a hit are left out; they make up all but 13% or so of the library.

COc1ccc(CSc2nc3ccccc3c(=O)n2CCCN2CCOCC2)cc1F	L major viab 97.9
COc1cccc(/C=C/C(=C2/C(=O)N(c3ccccc3)N=C2C)c2ccc(Br)cc2)c1OC	L major viab 100.0, RAM inhibit 8.7
O=C(CCCN1C(=O)c2cccc3cccc(c23)C1=O)N1CCN(c2ccccc2O)CC1	L major viab 70
O=C(Nc1ccc(Cl)cc1)/C(=C/c1ccc([N+](=O)[O-])cc1)c1nc2ccccc2s1	L major viab 100, CHOP inh 105
COc1ccc(OC)c(NC(=S)N2CCN(Cc3ccccc3)CC2)c1	none
COc1ccccc1NC(=O)COn1nnc2ccc(S(=O)(=O)N3CCOCC3)cc21	none
CCS(=O)(=O)CCSc1nc2c(cc1C#N)CCCC2	WT yeast gro inh 61
CCOC(=O)C1(Cc2cccc(F)c2)CCN(Cc2ccon2)CC1	none
CC(C)N1CCC(N2CCN(Cc3ccc(-c4ccc(Cl)cc4)o3)CC2CCO)CC1 (stereo unspecified)	L major viab 88
Cc1ccc(Cn2ccc(NC(=O)c3cc(-c4ccc(F)cc4)on3)n2)cc1	none
Cc1cccc(NC(=O)CCNC(=O)c2ccco2)c1	none
CCN1CCN(C(=S)Nc2cccc([N+](=O)[O-])c2)CC1	none
Cc1cc(OC(F)F)ccc1NC(=O)Nc1ccc([N+](=O)[O-])cc1	none
Fc1cccc(NC(=S)NNc2c3ccccc3nc3ccccc23)c1	WT yeast gro inh 76
COc1ccccc1NC1=C(Cl)C(=O)N(C2CCCCC2)C1=O	WT yeast gro inh 70
O=C(C(=S)N1CCOCC1)c1c[nH]c2ccccc12	none
CS(=O)(=O)N1CCN(C2C3CC4CC(C3)CC2C4)CC1 (stereo unspecified)	L major viab 80
COC(=O)[C@@]1(Cc2ccc(OC)cc2)[C@H]2c3cc(C(=O)N4CCCC4)n(Cc4ccc(C)o4)c3C[C@H]2CN1C(=O)c1ccccc1	WT yeast gro inh 65, L major viab 53
CCc1ccc(C(=O)COC(=O)CNC(=O)c2ccc(N3C(=O)c4ccccc4C3=O)cc2)cc1	none
CCOC(=O)C(Cc1ccccc1)c1ccnc2nc(N)nn12 (stereo unspecified)	none
CCCCCCCC(=O)NNC(=O)CC(=O)Nc1ccccc1C(=O)O	none
CCOC(=O)c1c(NC(=O)CSC2=NN3CCCC(=O)N=C3S2)sc2c1CCCCC2	none
COc1ccc(CCNC(=O)Nc2ccccc2[N+](=O)[O-])cc1	none
CN(C)CCCN(C(=O)c1ccc2c(c1)CCCC2)c1nc2ccc(Cl)cc2s1	WT yeast gro inh 80, L major viab 79, CHOP inh 90
COc1cc(S(=O)(=O)Nc2ccc(C)cc2)ccc1N=Cc1c(C)c(C#N)c(=O)n(C)c1O	CHOP inh 74
CN(c1ccc(C(=O)N2CCN(Cc3ccc4c(c3)OCO4)CC2)cc1)S(=O)(=O)c1ccccc1	L major viab 96
N/C(Cc1ccc(Cl)cc1)=N\OC(=O)C1CCCCC1	L major viab 73
CN(c1ccc(OCc2nnc(-c3ccccc3)o2)cc1)S(=O)(=O)c1ccccc1	L major viab 54
c1ccc2c(c1)CCN(C1=Nc3cccc4cccc1c34)C2	L major viab 69
COc1ccc(C(NC(=O)/C=C/c2ccco2)c2ccc(OC)c(OC)c2)cc1OC	none
C=CCn1c(COc2ccccc2F)nnc1SCCN1C(=O)c2ccccc2C1=O	none
Cc1ccc(Nc2nnc(SCC(=O)Nc3cccnc3Cl)s2)cc1C	L major viab 83
COc1cc(OC)cc(C(=O)NC(=S)Nc2cc3oc4ccccc4c3cc2OC)c1	none
CCN1CCN(CCNC(=O)c2ccc(/C=C3/Sc4ccccc4N(Cc4ccccc4C)C3=O)cc2)CC1	WT yeast gro inh 77, L major viab 100
Cc1ccc2c(CC(=O)OCC(=O)Nc3ccc(Cl)cn3)coc2c1	L major viab 50.9
CC(=O)C1C(=O)c2c(cccc2[N+](=O)[O-])C1=Nc1ccc(S(N)(=O)=O)cc1 (stereo unspecified)	none
C#CCn1cc(/C=N/Nc2nc3ccccc3[nH]2)c2ccccc21	L major viab 100.5
O=C(NNC1CC(=O)N(c2cccc(Cl)c2)C1=O)c1cccs1 (stereo unspecified)	L major viab 63
CCOc1cc(/C=C(\C#N)C(=O)NCC2CCCO2)ccc1O (stereo unspecified)	L major viab 64
O=C(CSc1nc2ccccc2o1)NCCOc1ccccc1	none
CCCOP(=O)(OCCC)C(Nc1cccc(C(F)(F)F)c1)c1ccc(C)cc1 (stereo unspecified)	WT yeast gro inh 75, RAM inhibit 10, CHOP inh 90
Nc1ccc(C(=O)OCC(=O)Nc2ccc3c(c2)OCO3)cc1[N+](=O)[O-]	L major viab 69
CCCc1nc2oc3c(NCCN(C)C)ncnc3c2c2c1CCCC2	L major viab 101
CCOc1ccc(N/C(N)=N/c2nc(CSc3nnnn3-c3ccccc3)cc(=O)[nH]2)cc1	none (no result: WT yeast gro inh, L major viab, RAM inhibit)
Cc1[nH]n(-c2ccccc2)c(=S)c1C=Nc1ccc([N+](=O)[O-])cc1	CHOP inh 80
CC1=CC(=O)C(C(C)C)=CC1=NC(=O)c1ccc(C)cc1	CHOP inh 107
CC(C)C1N(C(N)=S)N=CC1(C)C (stereo unspecified)	none (no result: WT yeast gro inh, L major viab, RAM inhibit)
O=C(N/C=C/c1ccccc1)Nc1ccc(Cl)cc1	CHOP inh 87
CC1=CC(=Nc2c(C)n(C)n(-c3ccccc3)c2=O)C=CC1=O	none (no result: WT yeast gro inh, L major viab, RAM inhibit)
Cc1ccc(Sc2ccc(N)cn2)cc1	none (no result: WT yeast gro inh, L major viab, RAM inhibit)
Cc1ccc(NC(NC(=O)c2cccs2)C(Cl)(Cl)Cl)cc1 (stereo unspecified)	L major viab 71
CCOC(=O)c1c(-c2ccc(C)o2)csc1NC(=S)NC(=O)c1ccc(F)cc1	RAM inhibit 11
CN(C)CCCN(C(=O)CCc1ccccc1)c1nc2ccc(Cl)cc2s1	L major viab 87
OC(CNCc1ccccc1C(F)(F)F)C(F)(F)F (stereo unspecified)	none
CN(C)S(=O)(=O)c1ccc(C(=O)Nc2nnc(-c3cccs3)o2)cc1	L major viab 53
Cc1ccc(C(=O)c2cc([N+](=O)[O-])ccc2N2CCOCC2)cc1C	none
Cc1cccc(N/C=C(\[N+](=O)[O-])S(=O)(=O)c2ccccc2)c1C	none
COc1cccc(CN(C)CC(=O)NC(=O)NCc2ccco2)c1	none
CCCCc1nc(N)c(C#N)c(-c2ccco2)c1CCC	CHOP inh 77
O=C(CCc1ccc(S(=O)(=O)NCCc2ccccc2)cc1)N1CCN(Cc2ccc3c(c2)OCO3)CC1	L major viab 78
Brc1ccc(-c2ncc3ccccn23)cc1	none (no result: WT yeast gro inh, L major viab, RAM inhibit)
C=C(C)c1cccc(C(C)(C)NC(=O)Nc2cc(C)ccn2)c1	CHOP inh 92
CCc1ccc(-c2cn(C3CCCCC3)c(=S)[nH]2)cc1	WT yeast gro inh 68
CC1=C(C(=O)OCc2ccc3c(c2)OCO3)C(c2ccccc2)NC(=O)N1 (stereo unspecified)	none (no result: CHOP inh)
COC(=O)Cc1c(C(=O)OC)nnn1-c1ccc(OC(F)(F)F)cc1	none
CCN(Cc1ccncc1)C(=O)c1ccc2c(c1)S(=O)(=O)c1ccccc1C2=O	none
